Measured values: PubChem BioAssay (NCI)
Compounds without any hit were thinned out: in the full panel of roughly 83,000, 20% have a hit.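 Compound tested at a single concentration for 48 hours in 96-well plates; a percent growth value below 10 was scored as active.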 Unmarked numbers belong to inactive results. Active and inactive are the calls of the source.

Tested on: MOLT-4 leukemia
Assay: NCI-60 one-dose screen, 48 h (100 = growth as untreated, 0 = no growth, -100 = all killed)
Settings: 10 µM unless noted
Procedure: Growth inhibition of the MOLT-4 human tumor cell line is measured as a screen for anti-cancer activity. Cells are grown in 96 well plates and exposed to the test compound for 48 hours. Compounds are tested at a single concentration, which is 10^-5 M for most compounds. The reported endpoint is percent growth (GI% or GIPRCNT), where numbers from 0 - 100% represent growth inhibition, and numbers from -100% - 0 represent cell death. For example, a value of 40 represents 60% growth inhibition. A value of 0 means no net growth occurred over the course of the experiment. A value of -40 indicates 40% of cells at the beginning of the experiment died by the end of the experiment. A value of -100 means all cells are dead at the end of the experiment.
NCI-60 Human Tumor Cell Lines Screen was performed using the standard one-dose NCI protocol, which is described in more detail at https://dtp.cancer.gov/discovery_development/nci-60/default.htm.
Compounds with GIPRCNT values below 10 were considered active. Activity score was based on GIPRCNT using the following formula: […]
Score is 0 for GIPRCNT values of 100 or above, 50 for GIPRCNT values of 0, and 100 for GIPRCNT values of -100.

Question: For `CCNc1nc(-c2ccc(Cl)c(OC)c2)c(-c2ccnc(NCCNS(=O)(=O)c3ccc(Cl)cc3)n2)s1`, which growth is on record?
Answer: 11.2%

Question: Which growth does the source give for `COC(=O)c1cc(-c2ccc(OC)c(OC)c2)[nH]c1N/N=C/c1c(Cl)cccc1Cl` here?
Answer: 39.4%

Question: Which growth does the source give for `Cc1ccc(C23CCC(=O)N2CCc2cncn23)cc1` (stereo not given) here?
Answer: 104%

Question: With `COc1cccc(/C=C/C(=O)/C=C(/C=C/c2cccc(OC)c2OC)OB(F)F)c1OC` as the compound, how does the growth read?
Answer: 9.58% (active)

Question: Which growth does the source give for `CC(Cc1cccc2ccccc12)C(N)=O` (stereo not given) here?
Answer: 99.8%

Question: Which growth does the source give for `Cc1ccc(-c2nc(C#N)c(S(=O)(=O)n3nc(C)cc3N)o2)cc1` here?
Answer: -38% (active)

Question: How did the growth turn out when `CC(=O)[C@H]1CC[C@]2(C)[C@@H]1CC[C@@H]1[C@@]3(C)C/C(=C/c4cccnc4)C(=O)C(C)(C)[C@@H]3CC[C@]12C` was run?
Answer: 20.3%

Question: With `C=CC(=O)Nc1ccc2ncnc(Nc3cccc(NS(=O)(=O)CCC)c3Cl)c2c1` as the compound, how does the growth read?
Answer: 67.3%

Question: Which growth does the source give for `COc1cc(/C=C/C(=O)c2ccc(-n3cc(CN4CCN(c5cc6c(cc5F)c(=O)c(C(=O)O)cn6C5CC5)CC4)nn3)cc2)cc(OC)c1OC` here?
Answer: 80.4%

Question: Which growth does the source give for `O=C(O)/C=C/c1cn(-c2ccccc2)nc1-c1ccc(F)cc1` here?
Answer: 109%

Question: Which growth does the source give for `Nc1ncc(-c2ccc3ncnc(N4CCc5ccc(Cl)cc54)c3c2)cn1` here?
Answer: -39% (active)

Question: `Oc1ccc(C2OCCO2)c2cccnc12` was tested. Which growth did it give?
Answer: 20.5%

Question: How did the growth turn out when `Cc1ccc(C(F)(F)F)cc1N1CCN(C(=O)[C@H]2C[C@H]2c2ccc(C(F)(F)F)nc2)CC1` was run?
Answer: 73.2%

Question: With `O=S(=O)(c1ccc(NCSc2nc3ccccc3s2)cc1)c1ccc(NCSc2nc3ccccc3s2)cc1` as the compound, how does the growth read?
Answer: 76.9%

Question: With `CCOC(=O)CC1CSC(N/N=C(/C)c2cccc(C(F)(F)F)c2)=N1` (stereo not given) as the compound, how does the growth read?
Answer: 95.8%

Question: Which growth does the source give for `O=c1c2cccc3c(N4CCOCC4)ccc(c32)c2nc3ccccc3n12` here?
Answer: 90.8%

Question: Which growth does the source give for `c1ccc(-c2nc(N3CCNCC3)c3oc(-c4ccccc4)nc3n2)cc1` here?
Answer: -24.9% (active)

Question: For `Cc1c(Cl)cccc1NC(=O)c1sc2nc3c(cc2c1N)CCCC3`, which growth is on record?
Answer: 21.6%

Question: `CCOc1ccc(N2C(=O)CCSC2=S)cc1` was tested. Which growth did it give?
Answer: 104%

Question: Which growth does the source give for `COc1ccc(C2=C/C(=C\c3ccccc3O)C(=O)N2Cc2ccccc2)cc1` here?
Answer: 66.8%

Question: Which growth does the source give for `COc1ccc(-c2nc(SCCC(C)C)nc(N/N=C(/C)c3ccc(N)cc3)c2C#N)cc1` here?
Answer: 95.4%

Question: Which growth does the source give for `COc1cc2c(c(OC)c1OC)CCC(c1cccc(NC(=O)c3cccc(Cl)c3)c1)O2` (stereo not given) here?
Answer: 57.9%

Question: Which growth does the source give for `Cn1cc(-c2csc(-c3cn(CCO)c4ccc(F)cc34)n2)c2cccnc21` here?
Answer: 46.7%

Question: For `Cn1ccnc1C(=O)/C=C/c1ccc(C(=O)Nc2ccccc2F)cc1`, which growth is on record?
Answer: 12.1%

Question: `Cc1nc2ccccc2c(/C=C/c2ccc(Cl)cc2)c1C(=O)/C=C/c1ccccc1` was tested. Which growth did it give?
Answer: 5.35% (active)

Question: With `COc1ccc(-c2cc(-c3ccc(N(C)C)cc3)nc(NC(=O)c3cccnc3)n2)cc1` as the compound, how does the growth read?
Answer: 98%

Question: For `Cc1ccc(Nc2cc(N)nc(N)n2)cc1`, which growth is on record?
Answer: 91.3%

Question: For `CCOc1cc(\C=N/N=C(N)/C(N)=N\N=C/c2ccc(O)c(OCC)c2)ccc1O`, which growth is on record?
Answer: 59.2%

Question: With `COc1cc(C(=O)n2nc(NCCCc3ccccc3)c3cc(N)ccc32)cc(OC)c1OC` as the compound, how does the growth read?
Answer: 78.6%

Question: How did the growth turn out when `CC(C)CCc1nc2ccc(NCc3ccc(OCCN4CCC(C)CC4)cc3)cc2[nH]1` was run?
Answer: 62.3%

Question: Which growth does the source give for `COc1cc2c(c(OC)c1OC)CCC(c1cccc(C(=O)Nc3ccccc3Br)c1)O2` (stereo not given) here?
Answer: 50.4%

Question: How did the growth turn out when `C=CCNc1ccc2c3c(cccc13)C(=O)N(CC=C)C2=O` was run?
Answer: 93.8%

Question: Which growth does the source give for `COc1cccc(C2C3=C(COC3=O)N(CCO)c3cc4c(cc32)OCCO4)c1` (stereo not given) here?
Answer: 11.8%

Question: `Cc1c2cnccc2c(C)c2c1c1cc(C(=O)O)ccc1n2C` was tested. Which growth did it give?
Answer: 1.6% (active)

Question: For `COc1ccccc1/C=C/C1=C(C)CCC(c2ccccc2OC)C1C` (stereo not given), which growth is on record?
Answer: 4.37% (active)

Question: How did the growth turn out when `COc1cc(CNC(=O)CCCC/C=C/C(C)C)ccc1OCc1cn(-c2ccc(C(F)(F)F)cc2)nn1` was run?
Answer: 80.3%

Question: How did the growth turn out when `COc1cc(C(=O)c2c(-c3ccccc3)oc3ccccc23)cc(OC)c1O` was run?
Answer: 28.6%

Question: How did the growth turn out when `O=C(CSc1nnc(-c2ccc(Cl)c(Cl)c2)n1-c1ccccc1)Nc1ccc(C(=O)/C=C/c2ccc(Cl)cc2)cc1` was run?
Answer: 80.5%

Question: How did the growth turn out when `CCc1ccc(Cc2cnc(NC(=O)c3cc(C)oc3C)s2)cc1` was run?
Answer: 29.2%

Question: How did the growth turn out when `Cc1nn(-c2ccccc2)c(Oc2ccccc2)c1/C=N/NC(=O)Cn1c(=O)sc2ccccc21` was run?
Answer: 10.3%
